Mtb betalactam = beta-lactam sensitization of Mtb H37Rv, H37Rv | M. tuberculosis H37Rv growth with meropenem, percent inhibition | inhibition, % at 25 µM | 330,000 compounds, 0.27% hits | AID 434955, 2010;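 further: growth measured after seven days incubation then overnight dye step; 0% = bacteria only wells and 100% = bacteria with antibiotic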
BioA inh-1 = M. tuberculosis BioA enzyme inhibitors, primary screen, biochemical, plate reader, single point, HTS; 7,8-diaminopelargonic acid synthase BioA (Mycobacterium tuberculosis); inhibition, % at 9.99 µM; purified M. tuberculosis BioA enzyme; 360,000 compounds, 0.096% hits; in the data active means inhibition above about 40%; inconclusive means no clear call, values can overlap the other calls
ugtP null kill = growth inhibition of ugtP-null S. aureus, primary screen, RN4220 ugtP deletion, OD600; 16 h; growth inhibition, % (concentration not given with the values); 330,000 compounds, 0.54% hits; in the data active means growth inhibition above about 68%;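 further: plate controls were untreated wells for no effect and antibiotic for full effect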
PfHsp40 rescue = rescue of yeast from PfHsp40 toxicity, primary screen, S. cerevisiae, ATP luminescence | S. cerevisiae expressing PfHsp40, growth rescue | growth rescue, % at 12.5 µM | 340,000 compounds, 0.68% hits | AID 504582, 2011; in the data active means growth rescue above about 28%, passing the limit was not always enough; inconclusive means no clear call, values can overlap the other calls;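 further: yeast W303a lacking pdr1 and pdr3 grown in galactose medium; growth measured after three days at 30 °C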
RN4220 kill = growth inhibition of S. aureus RN4220, primary screen, OD600. inhibition, % (concentration not given with the values). AID 1259311, 2017. 16 h. 330,000 compounds, 0.33% hits; in the data active means inhibition above about 85%;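 further: plate controls were untreated cells for no effect and reference antibiotic for full effect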
BioA inh-2 = Mtb BioA enzyme inhibitors, dose response, biochemical, plate reader, cherry-pick samples, set 03; 310 tested, under 10 active; AID 651679, 2012; max activity, %; shares compounds with BioA inh-1; purified BioA enzyme;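 further: top concentration of the dilution series was 10 µM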
Target sequence (P9WQ81 whole entry, looked up): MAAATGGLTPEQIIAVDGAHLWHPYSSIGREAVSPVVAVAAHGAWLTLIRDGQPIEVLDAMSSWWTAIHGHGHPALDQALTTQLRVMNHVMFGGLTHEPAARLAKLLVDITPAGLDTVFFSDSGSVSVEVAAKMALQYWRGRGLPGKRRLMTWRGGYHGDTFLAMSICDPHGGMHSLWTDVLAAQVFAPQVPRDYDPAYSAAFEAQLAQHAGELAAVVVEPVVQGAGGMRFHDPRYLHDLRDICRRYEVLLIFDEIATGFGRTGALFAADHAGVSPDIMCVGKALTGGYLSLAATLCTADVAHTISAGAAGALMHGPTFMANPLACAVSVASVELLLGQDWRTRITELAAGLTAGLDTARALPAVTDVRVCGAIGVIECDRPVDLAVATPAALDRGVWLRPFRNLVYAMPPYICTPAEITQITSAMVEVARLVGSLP
HepG2 cytotox = cytotoxicity in HepG2 cells, dose response, cytotoxicity control, cell-based, plate reader, cherry-pick, two tests. shares compounds with BioA inh-1. max activity, %. 310 tested, under 10 active. AID 651898, 2012
NIH3T3 tox 5 = cytotoxicity in NIH3T3 fibroblasts, dose response, cytotoxicity control, cell-based, plate reader, cherry-pick, two tests | shares compounds with BioA inh-1 | activity change, negative = cytotoxicity, % at 26 µM | 310 tested, under 10 active | AID 651900, 2012
Numbers without * were called inactive; i = inactive; ? = inconclusive; . = not tested or not shown. Most compounds without a hit are left out; they make up all but 0.9% or so of the library. Unless noted, how the calls were made is not given here.

SMILES	Mtb betalactam	BioA inh-1	ugtP null kill	PfHsp40 rescue	RN4220 kill	BioA inh-2	HepG2 cytotox	NIH3T3 tox 5
CC(Oc1ccc2ccc(=O)oc2c1)C(=O)N1CCOCC1 (stereo not given)	-12	66*	-2	0	-1	-10	10	-9
C#CCOCCOCCOCCNc1nc(N2CCN(C(=O)CCCCCCCCCCNC(=O)Cn3cc(CC(C)O)nn3)CC2)nc(N2CCN(C(=O)CCCCCCCCCCNC(=O)C(C(C)O)n3cc(C)nn3)CC2)n1 (stereo not given)	.	.	-2	.	2	.	.	.
CC(=O)OC1CC[C@@]2(C)C(=CCC3C4CCC(C(C)=O)[C@@]4(C)CCC32)C1 (stereo not given in full)	.	.	22	.	1	.	.	.
CCOC(=O)C1C2COc3ccc(Br)cc3C2N2C(=O)N(c3ccc(C)cc3)C(=O)[C@]12C (stereo not given in full)	.	.	-1	.	0	.	.	.
CC(=CC(=O)c1ccc(F)cc1)NCc1ccc2c(c1)OCO2	.	.	9	.	0	.	.	.
Cc1ccc(Cc2c(C)nc3nc(SCC(=O)NCCCN4CCCCC4)nn3c2C)cc1	-1	54*	12	-1	-1	-2	-12	10
CC(C)(C)c1cnnn1-c1ccc(C=O)cc1	-9	.	3	0	1	.	.	.
C/C=C/c1ccc2c(c1)O[C@@H](CN(C)C(=O)Cc1cccnc1)[C@H](C)CN([C@H](C)CO)S2(=O)=O	.	56*	.	.	.	-9	i	-1
O=C(N[C@@H]1CC[C@H](CCn2cc(-c3cccnc3)nn2)O[C@@H]1CO)c1ccccc1F	.	60*	.	.	.	5	i	7
Cc1cc2c(c(=O)n1Cc1cccnc1)C(Cc1ccccc1)C(C#N)=C(N)O2 (stereo not given)	3	.	-4	-1	-12	.	.	.
COc1ccc(-c2cc(NC=O)c3ncc(-c4cccc(C(=O)N(C)C)c4)n3c2)cn1	.	42*	.	.	.	-5	-10	-4
O=C1C=C(c2cccc(Br)c2)CC(c2ccc3c(c2)OCO3)C1 (stereo not given)	.	.	15	.	11	.	.	.
Cc1ccc(C=C(NC(=O)c2ccccc2)C(=O)NCCc2ccccn2)o1	.	.	0	.	5	.	.	.
COCCN1C(=O)NC(c2cccc(C(F)(F)F)c2)C(C(C)=O)C1C (stereo not given)	.	.	-9	.	4	.	.	.
COC(=O)C1=C(C)Nc2sc(C(N)=O)c(N)c2C1c1ccncc1 (stereo not given)	5	76*	18	0	1	-8	-16	4
COc1ccc(C(=O)Nc2cccc(NC(=O)c3cccs3)c2)cc1	4	59*	10	2	23	-8	15	-2
O=C(CSc1nc2ccccc2c(=O)n1-c1ccccc1)N1CCN(CCO)CC1	0	50*	1	-1	7	-5	?	0
O=C(c1ccc(Br)s1)N1CCN(Cc2ccc3c(c2)OCO3)CC1	65	59*	12	1	-5	-9	-7	-7
COC(=O)c1c(C(=O)OC)c(-c2ccc(F)cc2)n2c1CS(=O)C2 (stereo not given)	-5	60*	12	-1	4	-7	-6	-5
COc1cc(-c2n[nH]c(=S)n2C(C)c2ccccc2)cc(OC)c1OC (stereo not given)	2	64*	2	-1	11	-5	20	1
COc1ccc(NC(=O)c2ccc(-n3cncn3)c([N+](=O)[O-])c2)cc1OC	-3	66*	11	-1	3	-3	6	-2
COc1cc(/C=C/C(=O)Nc2cccnc2)cc(OC)c1OC	-3	50*	17	2	-3	-4	-7	-3
C=CCN1c2ccccc2[C@]23CC(C(=O)OC)N(C(C)=O)C2=NC(C(=O)OC)=C(C(=O)OC)C13 (stereo not given in full)	.	.	1	.	2	.	.	.
Cc1cc2c(c(=O)n1Cc1cccnc1)C(c1cccs1)C(C#N)=C(N)O2 (stereo not given)	-7	64*	3	0	1	-8	22	8
CC(C)(C)C1C=C(C(=O)N2CCOCC2)OC(OCCCCO)C1 (stereo not given)	.	.	1	.	4	.	.	.
O=C(O)c1cccc2c1Cc1cc([N+](=O)[O-])ccc1-2	.	0	28	118*	8	.	.	.
